HCMV antiviral: inhibitors of human cytomegalovirus. HFF cells, HCMV-luciferase reporter, 72 h; active compounds read low. activity change, negative = inhibition, % at 57.5 µM. 4.5% of 410,000 active. AID 1259415; in the data active means activity change below about -60%; inconclusive means no clear call, values can overlap the other calls; inactive means above about -39%
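Two-dose cell screen: HFF monolayers treated with compounds and infected with luciferase-expressing HCMV at 1 PFU/cell, 72 h at 37C, then lysed for luciferase measurement.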
Giardia FBPA inh: inhibitors of Giardia lamblia fructose-1,6-bisphosphate aldolase; 0.71% of 290,000 active; A8B2U2; Potency, µM (titrated, usually from 59.6 µM), for the others: at the top dose activity, negative = inhibition, actives largely listed as inhibitors; purified Giardia FBPA; AID 2451; further: potency means the concentration at half of the fitted maximal effect; nearly all actives have a fitted effect of over 55% in size
Target sequence (A8B2U2 whole entry, looked up): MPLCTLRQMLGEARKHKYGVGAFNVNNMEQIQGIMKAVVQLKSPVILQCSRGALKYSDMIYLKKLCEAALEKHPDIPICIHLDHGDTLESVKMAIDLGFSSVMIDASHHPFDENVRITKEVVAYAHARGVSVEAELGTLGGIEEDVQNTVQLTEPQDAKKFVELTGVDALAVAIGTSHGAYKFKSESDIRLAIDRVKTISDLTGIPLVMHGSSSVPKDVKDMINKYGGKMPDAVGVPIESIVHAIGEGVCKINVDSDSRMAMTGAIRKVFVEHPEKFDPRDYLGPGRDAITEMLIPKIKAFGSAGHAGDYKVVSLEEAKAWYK
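40 nM FBPA preincubated 10 min at RT with compound (up to 57.5 uM final), then substrate plus GAPDH/TPI/NAD/arsenate coupling and diaphorase/resazurin added. Fluorescence read after 20 min at RT, 525/598 nm.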
MARV entry inh: inhibitors of Marburg virus binding or cell entry | Potency, µM (top dose mostly 37.8 µM), for inactives: at the highest dose activity change, negative = inhibition, hits mostly inhibitors | Marburg virus pseudotyped entry inhibition, cell reporter | 1.8% of 300,000 active; calls by dose curve; tested in HEK293 cells; further: potency means the concentration at half of the fitted maximal effect
HCV inhibitor: inhibitors of hepatitis C virus infection. Potency, µM (top dose mostly 41.8 µM), without a hit: top-dose activity change, negative = inhibition, hits mostly inhibitors. 3.4% of 340,000 active. Huh7.5.1 HCVcc-Cre infection, luciferase reporter, 44 h. AID 651820; further: potency means the concentration at half of the fitted maximal effect
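Luciferase read-out (15 sec integration) after a 15 min room-temperature substrate step quantifies HCVcc-Cre infection. Cells, 1,000 per well, had compound added 4 h post-plating, then virus at ~0.5 moi, and were cultured 44 h.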
Lassa entry inh: inhibitors of Lassa virus binding or cell entry | Lassa virus pseudotype entry inhibition, cell reporter | Potency, µM (titrated, usually from 37.9 µM), for inactives: top-dose activity change, negative = inhibition, hits mostly inhibitors | 1.2% of 300,000 active | AID 540256; calls by dose curve; tested in HEK293 cells; further: potency means the concentration at half of the fitted maximal effect; nearly all actives have a fitted effect of over 50% in size
FMDV inh: antivirals against foot and mouth disease virus. FMDV antiviral cell-based qHTS. Potency, µM (highest dose often 57.9 µM), for the others: at the top dose activity change, negative = inhibition, actives largely listed as inhibitors. 1.2% of 410,000 active. AID 1159524; calls by dose curve; tested in HEK293T cells; further: read-out not given here; potency means the concentration at half of the fitted maximal effect; nearly all actives have a fitted effect of over 45% in size
An asterisk follows results filed as active; [ ] = dose if it differs, or a comment. The list is not random: actives were taken first. Their share in the collection is about 8.3%. Unless noted, the call rests on the fitted dose curve; in most records, active means well fitted curve in the direction sought with a large enough effect; inconclusive means small, poorly fitted or top-dose-only effect, or another doubt; inactive means no such curve, though single readings can be large; an effect the other way counts as inactive or inconclusive. On the % scale 0 is the no-effect control and ±100 the full control effect.

What do the screens show for `Cc1cccc(N2CCN(CCCNC(=O)c3ccc(NC(=O)C4=CSCCO4)cc3)CC2C)c1` (centres undefined)?
HCMV antiviral: -31; MARV entry inh: inconclusive; HCV inhibitor: 11µM*; Lassa entry inh: inconclusive; FMDV inh: inconclusive

Results for COC(=O)C1C(=O)C(C(=O)/C=C/c2ccccc2)C(=O)CC1(C)C (centres undefined) ?
HCMV antiviral: -82*; Giardia FBPA inh: -8%; MARV entry inh: -16%[46.1 µM]; HCV inhibitor: -7%; Lassa entry inh: 3%[46.1 µM]; FMDV inh: inconclusive

Results for Cc1ccc(Nc2c(-c3ccc(N4CCOCC4)cc3)nc3c(C)cccn23)cc1 ?
HCMV antiviral: 4; MARV entry inh: inconclusive; Lassa entry inh: -6%[46.1 µM]; FMDV inh: -18%

What do the screens show for `O=C(Nc1ccc2oc(-c3ccccc3)nc2c1)c1cc(-n2cnnc2)ccc1Cl`?
HCMV antiviral: -3; Giardia FBPA inh: -17%; MARV entry inh: -14%; HCV inhibitor: inconclusive; Lassa entry inh: inconclusive; FMDV inh: 14%

Results for CC(C)(C)OC(=O)NC(Cc1ccccc1)C(=O)NC1COC2CC(n3ccc(=O)[nH]c3=O)OC12 (centres undefined) ?
Giardia FBPA inh: 5%

What do the screens show for `Cc1ccc(-c2csc(NC(=O)/C=C/c3cccs3)n2)cc1C`?
HCMV antiviral: 39; Giardia FBPA inh: 1%; MARV entry inh: inconclusive; HCV inhibitor: 11µM*; Lassa entry inh: 13%; FMDV inh: inconclusive

What do the screens show for `CCCNS(=O)(=O)c1ccc(CCC(=O)N2CCN(c3ccc(F)cc3)CC2)cc1`?
HCMV antiviral: -65*; Giardia FBPA inh: -2%; MARV entry inh: -33%; HCV inhibitor: inconclusive; Lassa entry inh: 4%; FMDV inh: inconclusive

What do the screens show for `O=S(=O)(NCCN1CCOCC1)c1ccc2ccccc2c1`?
HCMV antiviral: 0; HCV inhibitor: 2%; FMDV inh: 40%

How did COc1ccc(CNC(C)C2COc3ccccc3O2)c(OC)c1 (centres undefined) do in these assays?
HCMV antiviral: -8; Giardia FBPA inh: -19%; MARV entry inh: 11µM*; HCV inhibitor: -6%; Lassa entry inh: 2%; FMDV inh: -23%

What do the screens show for `COc1cccc(C=Nc2ccccc2C#N)c1O`?
HCMV antiviral: 8; Giardia FBPA inh: 6%; MARV entry inh: 10%; HCV inhibitor: 2%; Lassa entry inh: 4%; FMDV inh: -13%

How did Cc1ccc(NC(=O)C2CCN(S(=O)(=O)c3ccc(N4CCCC4=O)cc3)CC2)cc1Cl do in these assays?
HCMV antiviral: -86*; MARV entry inh: inconclusive; HCV inhibitor: 10µM*; Lassa entry inh: inconclusive; FMDV inh: -28%

Results for COc1ccc2c(c1)[C@@H](NCc1ccccn1)[C@H](C)[C@@H](c1ccccc1)N2C(=O)NC(C)C ?
HCMV antiviral: 19

What do the screens show for `C=C1C(=O)c2sccc2C(c2ccc(OC)c(OC)c2)C1COC(C)=O` (centres undefined)?
HCMV antiviral: -102*; MARV entry inh: 0.89µM*; HCV inhibitor: 1.4µM*; Lassa entry inh: 7.9µM*; FMDV inh: 13µM*

What do the screens show for `Cc1cccc(NC(=O)CSc2nc3ccccc3c(=O)n2C)c1C`?
HCMV antiviral: -68*; FMDV inh: inconclusive

Results for COc1cc2nc(N(C)C)nc(N)c2cc1OC ?
HCMV antiviral: -94*; Giardia FBPA inh: -15%; MARV entry inh: inconclusive; HCV inhibitor: inconclusive; Lassa entry inh: -15%; FMDV inh: 0%

Results for CCOc1ccc(N/C=C/C(=O)c2ccccc2)c([N+](=O)[O-])c1 ?
HCMV antiviral: 1; Giardia FBPA inh: 4%; MARV entry inh: inconclusive; HCV inhibitor: -28%; Lassa entry inh: 1.1µM*; FMDV inh: -85%

How did CC(C)c1ccc(C2=NC(c3ccncc3)=Nc3ccc(F)cc3N2)cc1 do in these assays?
HCMV antiviral: -2; MARV entry inh: 7%[46.1 µM]; Lassa entry inh: inconclusive; FMDV inh: -30%

What do the screens show for `Nc1nc(Nc2ccccc2)nc2c1ncn2[C@@H]1O[C@H](CO)[C@@H](O)[C@H]1O`?
HCMV antiviral: -37; MARV entry inh: 11%; HCV inhibitor: 2µM*; Lassa entry inh: 2%; FMDV inh: -17%

Results for CN1CCN(c2ncc3nc(-c4ccccc4)c(=O)n(CCC#N)c3n2)CC1 ?
Giardia FBPA inh: -2%; FMDV inh: -17%

What do the screens show for `O=C(NC1CCS(=O)(=O)C1)c1ccc(-c2ccc(Br)cc2)o1` (centres undefined)?
HCMV antiviral: -13; Giardia FBPA inh: 2%; MARV entry inh: 7%; HCV inhibitor: 11µM*; Lassa entry inh: -11%

How did CC1=NN(c2ccc(C)c(C)c2)C(=O)/C1=C\C=C\c1ccc([N+](=O)[O-])o1 do in these assays?
HCMV antiviral: -88*; Giardia FBPA inh: -12%; MARV entry inh: 3.5µM*; HCV inhibitor: 11µM*; Lassa entry inh: 7.1µM*; FMDV inh: 13µM*

Results for COc1ccc(-c2cccc(C3C4C=CCCC4(C)C(=O)N3Cc3ccccc3)c2)cc1 (centres undefined) ?
Giardia FBPA inh: -3%

How did COc1ccccc1-c1c(C)nn2c(N3CCOCC3)cc(C)nc12 do in these assays?
HCMV antiviral: 2; Giardia FBPA inh: 6%; HCV inhibitor: inconclusive; FMDV inh: inconclusive

How did Cn1cccc1C(=O)N1CCC2(CC1)CN(c1ccccn1)C2 do in these assays?
Giardia FBPA inh: -1%; FMDV inh: -26%

How did COc1ccc(OC)c(CCNC(=O)C(C)n2nc(C)c3c(C)n(-c4ccccc4)nc3c2=O)c1 (centres undefined) do in these assays?
HCMV antiviral: -10; MARV entry inh: inconclusive; HCV inhibitor: inconclusive; Lassa entry inh: -22%[46.1 µM]; FMDV inh: -8%

What do the screens show for `CC(C)(C)CC(C)(C)NC(=O)C(C1CC1)N1C(=O)C(=O)c2ccccc21` (centres undefined)?
HCMV antiviral: 22

What do the screens show for `O=C(/C=C/NNC(=O)c1cccc(Br)c1)c1cccc(Br)c1`?
HCMV antiviral: 27; Giardia FBPA inh: 7%; MARV entry inh: -23%; HCV inhibitor: inconclusive; Lassa entry inh: -10%

What do the screens show for `Cc1cccc(-n2c(/C=C/c3ccc([N+](=O)[O-])o3)nc3ccccc3c2=O)c1`?
HCMV antiviral: -104*; Giardia FBPA inh: -13%; MARV entry inh: inconclusive; HCV inhibitor: 10µM*; Lassa entry inh: inconclusive; FMDV inh: inconclusive

How did CC(=O)N1[C@H](Cc2ccccc2)C=C[C@]1(C)C(=O)O do in these assays?
Giardia FBPA inh: 4%

How did CCc1ccc(NC(=O)N(Cc2c[nH]c3ccccc23)C2CCCCCC2)cc1 do in these assays?
HCMV antiviral: 81; MARV entry inh: -12%[46.1 µM]; Lassa entry inh: inconclusive; FMDV inh: 40%

Compound activity as filed in PubChem BioAssay.
